Measurements as given in PubChem BioAssay AID1645853 (Buhrlage Lab, Dana-Farber Cancer Institute and Novartis …, 2021).
The whole screen tested about 47,000 compounds, of which about 2,000 (4.3%) were called active. Cut-off read from the data, not from the text of the source: active = inhibition above about 30%; inactive = the rest. What follows is part of a selection rich in actives, with near analogues and random picks from the rest.

Each molecule was assayed against Ubiquitin carboxyl-terminal hydrolase 8 (Homo sapiens) (UniProt P40818) (assay: inhibitors of human USP8 deubiquitinase (AID 1645853)). Settings: purified USP8, Ub-rhodamine cleavage fluorescence, 30 min; at 20 µM; active compounds read high.
Sequence of Ubiquitin carboxyl-terminal hydrolase 8 (Homo sapiens) (P40818 whole entry, looked up): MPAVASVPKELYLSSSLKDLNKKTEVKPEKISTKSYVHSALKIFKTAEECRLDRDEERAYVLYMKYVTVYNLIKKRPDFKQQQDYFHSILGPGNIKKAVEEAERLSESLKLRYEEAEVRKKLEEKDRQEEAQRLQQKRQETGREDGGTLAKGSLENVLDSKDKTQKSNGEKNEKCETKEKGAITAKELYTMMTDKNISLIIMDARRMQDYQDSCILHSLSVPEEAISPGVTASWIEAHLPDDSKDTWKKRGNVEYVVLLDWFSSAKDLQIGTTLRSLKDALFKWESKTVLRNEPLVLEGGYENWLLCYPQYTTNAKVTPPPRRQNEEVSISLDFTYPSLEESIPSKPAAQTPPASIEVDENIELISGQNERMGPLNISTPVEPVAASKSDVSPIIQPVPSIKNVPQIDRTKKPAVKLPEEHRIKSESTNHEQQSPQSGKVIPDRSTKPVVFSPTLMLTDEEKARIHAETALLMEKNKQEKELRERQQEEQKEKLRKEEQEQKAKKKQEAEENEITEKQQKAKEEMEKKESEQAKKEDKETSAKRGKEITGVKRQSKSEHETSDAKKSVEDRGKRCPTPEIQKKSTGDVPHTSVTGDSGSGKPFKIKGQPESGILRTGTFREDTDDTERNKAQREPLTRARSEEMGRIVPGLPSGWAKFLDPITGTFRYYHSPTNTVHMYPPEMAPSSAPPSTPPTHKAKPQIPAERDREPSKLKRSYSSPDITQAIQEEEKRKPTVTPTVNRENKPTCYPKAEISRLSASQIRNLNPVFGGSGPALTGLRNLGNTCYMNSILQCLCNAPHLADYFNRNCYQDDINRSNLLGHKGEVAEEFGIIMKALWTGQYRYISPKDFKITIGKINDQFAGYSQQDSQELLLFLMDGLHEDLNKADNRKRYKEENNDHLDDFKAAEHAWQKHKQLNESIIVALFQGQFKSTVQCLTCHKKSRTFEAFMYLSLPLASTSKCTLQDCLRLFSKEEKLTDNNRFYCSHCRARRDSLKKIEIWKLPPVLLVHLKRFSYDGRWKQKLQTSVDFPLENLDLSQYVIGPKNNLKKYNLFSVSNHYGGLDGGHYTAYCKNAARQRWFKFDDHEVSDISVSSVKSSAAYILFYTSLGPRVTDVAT

Structure (SMILES)	inhibition
Cc1ccc(NC(=O)NCc2nnnn2-c2ccccc2)cc1C	0.496% (inactive)
O=c1c(S(=O)(=O)c2cc(F)cc(F)c2)c[nH]c2ccc(F)cc12	4.59% (inactive)
Cn1c(=O)c2c(ncn2Cc2nnc(-c3ccccc3)o2)n(C)c1=O	64.8% (active)
CNC(=O)C1(C)CN(C(=O)c2ccc3[nH]c(C)c(C)c3c2)CCO1 (stereo not drawn)	-61.8% (inactive)
CSc1cccc(NC(=O)COc2ccc(C(=O)c3ccccc3)cc2)c1	-0.948% (inactive)
O=C(NCC(=O)N1CCC2(CC1)NCCc1[nH]cnc12)c1ccc(Br)cc1	18.8% (inactive)
Cc1ccc(C(=O)N2C[C@@H]3CCN(c4ncccn4)C[C@@H]3C2)cc1	-16.6% (inactive)
CC1(C)Cc2c(c(-c3ccco3)nc3sc4c(SCCCc5ccccc5)ncnc4c23)CO1	75.7% (active)
O=C(Cc1cccc(F)c1)NC1(c2nc(C3CC3)no2)CCCCC1	5.33% (inactive)
Cc1ccc(CC(=O)Nc2nnc(C3CC(=O)N(c4ccc(C)c(C)c4)C3)s2)cc1 (stereo not drawn)	35.8% (active)
Cn1c(CC2CCN(S(=O)(=O)c3cccnc3)C2)nc2cccnc21 (stereo not drawn)	13.9% (inactive)
COc1ccccc1CNC(=O)c1ccc(Cl)c(S(=O)(=O)N2CCCC2)c1	-5.09% (inactive)
Cc1ccc(Nc2nc(NCC(=O)Nc3cc(C)ccc3C)nc(Nc3ccc(C)cc3)n2)cc1	38% (active)
O=C(CN1CCN(CC(=O)Nc2ccc3c(c2)OCO3)CC1)Nc1ccc(F)cc1	38.1% (active)
O=C(CSc1nnc(-c2ccncc2)o1)Nc1cccc(Cl)c1	4.92% (inactive)
CCOC(=O)c1cc(S(=O)(=O)Nc2ccc(OC)c(Cl)c2)cn1C	11.8% (inactive)
Cc1ccc(-n2c(C)nnc2SCC(=O)NC2CC2)cc1	1.76% (inactive)
Cc1ccc(-c2cc(C(F)F)n3ncc(C(=O)NCC(C)C)c3n2)cc1	25.9% (inactive)
CO\C=C(C(=O)OC)/C(=C\C=C\c1ccccc1)CO	-79.7% (inactive)
COc1ccccc1CNC(=O)c1ccc(-n2nc(C)c3c2CCCC3=O)cc1	1.29% (inactive)

Structure (SMILES)	inhibition
COc1cccc(-n2c(=O)c(C(=O)NC(C)c3ccccc3)c(O)c3cccnc32)c1 (stereo not drawn)	81.5% (active)
CC1=C(C(=O)Nc2ccc(C)cc2C)C(c2cccs2)n2c(nc3ccccc32)N1 (stereo not drawn)	31.4% (active)
NC(=O)c1ccc(NC(=O)Cc2cc(-c3ccc(Cl)cc3)on2)cc1	62.4% (active)
CCOc1ccccc1NC(=O)Nc1cc(-c2nc3ccccc3o2)ccc1OC	21.7% (inactive)
COc1cc2c(cc1OC)CN(C(=O)c1cc(=O)c3ccccc3o1)CC2	3.84% (inactive)
CN1CCN(c2ncc(NC(=O)c3ccc(C(F)(F)F)cc3)cn2)CC1	-15.2% (inactive)
O=C(CC1C(=O)OCCN1Cc1ccccc1)Nc1cccc(F)c1 (stereo not drawn)	-10.4% (inactive)
O=S(=O)(Nc1ccc2[nH]ncc2c1)c1ccccc1Cl	47% (active)
CN1[C@@H](CCC(=O)NCc2ccc(F)cc2)CNC(=O)[C@@H]2[C@H]1CCN2CC1CC1	-6.51% (inactive)
Cc1ccc(NC(=O)CCn2cnc3c2c(=O)n(C)c(=O)n3C)cc1	-3.63% (inactive)
CCN1C(=O)CCC12CCCN(S(=O)(=O)c1cccc(C)c1)CC2 (stereo not drawn)	-101% (inactive)
COc1ccc(-c2nc3c(c(=O)c4ccccc4n3C)c(=O)n2Cc2ccco2)cc1	89.7% (active)
CN1C[C@H]2C[C@H](C(=O)Nc3ccc4c(c3)OCO4)[C@@H](C1)O2	6.94% (inactive)
C[C@@H]1CCCCCCCCC[C@@H](OC(=O)CCC(=O)O)C(=O)/C=C/C(=O)O1	-0.995% (inactive)
COc1cc(C2CCN(S(=O)(=O)c3cccc(C#N)c3)CC2)on1	-4.99% (inactive)
CC(Nc1nnc(Cc2ccccc2)c(=O)[nH]1)c1ccccc1 (stereo not drawn)	85.5% (active)
CCS(=O)(=O)N1CC(=O)N(c2cccc(OC)c2)C(C)(C(=O)NCc2ccccc2)C1 (stereo not drawn)	-0.355% (inactive)
O=C(CCc1nnc2ccc(N3CCCC3)nn12)NCc1ccc(F)cc1	29.2% (inactive)
Cc1ccc(Cc2nnc(C(=O)NC(C)c3ccccc3)o2)cc1 (stereo not drawn)	0.117% (inactive)
O=C(Cn1cncn1)N1CCN(C(c2ccccc2)c2ccccc2)CC1	-4.21% (inactive)

Structure (SMILES)	inhibition
COc1cccc(CNC(=O)Cn2cnc(S(=O)(=O)N3CCCC3)c2)c1	19% (inactive)
O=S(=O)(Nc1cccc(O)c1)c1ccc2oc3ccc(S(=O)(=O)Nc4cccc(O)c4)cc3c2c1	9.24% (inactive)
C=C1CCC2[C@](C)(CCC[C@]2(C)C(=O)OC)[C@H]1CCc1ccoc1CNCC(=O)O (stereo partly drawn)	-5.45% (inactive)
CCc1ccc(S(=O)(=O)N2CCN=C2N2CCCCC2)cc1	-0.222% (inactive)
O=C(c1cnn(-c2ccc(Cl)cc2)n1)c1cccs1	2.7% (inactive)
Nc1nc(N2CCCC2)nc2c1CCN(Cc1ccc3ncccc3c1)C2	-7.44% (inactive)
CC(C)(C)NC(=O)CSc1nc2[nH]c(=O)cc(O)c2s1	-9.23% (inactive)
c1cc(CNCc2ccc3c(c2)OCO3)ccn1	11% (inactive)
Cc1cccc(NC(=O)c2csc(-c3cn(C)c4ncccc34)n2)c1	6.69% (inactive)
Cc1cc(C)c2ccc(NC(=O)c3ccco3)nc2n1	-8.62% (inactive)
COc1cccc(CNC(=O)N2CCN(Cc3ccc4nccnc4c3)CC2)c1	-8.24% (inactive)
Cc1ccc(-c2noc(-c3cccc(OCC(=O)N(C)C)c3)n2)cc1	-30% (inactive)
CN(c1ccccc1)c1nc(=O)n(CC(=O)Nc2ccc3c(c2)OCCO3)c2ccccc12	-40.3% (inactive)
COc1ccc(CNC(=O)Cn2c(C)nc3onc(C)c3c2=O)cc1	2.79% (inactive)
N#Cc1cccc(CSc2ncnc(N)n2)c1	18.1% (inactive)
CCc1cc(=O)n(CC(=O)NCC2CCCO2)c(N)n1 (stereo not drawn)	0.518% (inactive)
COc1ccc(NC(=O)Cc2noc(-c3cccc(OC)c3)n2)cc1	50.5% (active)
Cc1ccc(NC(=O)Cn2cccc(S(=O)(=O)N3CCCCCC3)c2=O)c(C)c1	-3.12% (inactive)
